# Screening results from PubChem BioAssay.
# NPSR antag – blocks cAMP signaling of the human neuropeptide S receptor. Q6W5P4. CHO-NPSR cells, cAMP TR-FRET, antagonist mode. Potency, µM (series often up to 38.3 µM), actives largely listed as inhibitors. 1% of 220,000 active. AID 1461; also: nearly all actives have a fitted effect of over 50% in size
# IMPase cell inh – cell-permeable inhibitors of inositol monophosphatase (IMPase); P97697; 120,000 tested, under 10 active; inhibition (IP1 accumulation), % at 46.1 µM; CHO-M1 cells, IP1 accumulation, HTRF TR-FRET ratio; active = well fitted curve in the direction sought with a large enough effect in the signal ratio, not every such curve was filed as active; inconclusive = small, poorly fitted or top-dose-only effect, or a change in a side signal; inactive = no such curve, though single readings can be large or run the other way; the % refers to the signal ratio;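 also: cells stimulated with carbachol in lithium chloride buffer; higher means more IMPase inhibition seen as more IP1 and lower FRET ratio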
# Target sequence (P97697 whole entry, looked up): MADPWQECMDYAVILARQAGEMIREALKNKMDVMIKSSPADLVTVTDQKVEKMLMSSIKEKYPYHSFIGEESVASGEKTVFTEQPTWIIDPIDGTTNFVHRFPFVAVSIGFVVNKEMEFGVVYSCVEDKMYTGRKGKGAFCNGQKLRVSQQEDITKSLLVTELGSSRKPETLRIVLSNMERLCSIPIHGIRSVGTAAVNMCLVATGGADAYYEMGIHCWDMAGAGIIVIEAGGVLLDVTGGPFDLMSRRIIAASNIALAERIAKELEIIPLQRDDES
#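 Seeded CHO-M1 cells were dosed with compound at up to 46 uM, stimulated with carbachol for 30 min, then lysed in IP-One detection reagents. Higher IP1 lowers the TR-FRET signal.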
# ALDH1A1 block – blocks purified human ALDH1A1 activity; Purified ALDH1A1, NADH fluorescence, propionaldehyde substrate; Potency, µM (doses to about 75.3 µM), actives largely listed as inhibitors; 7.3% of 220,000 active; active = well fitted inhibition curve with a large enough effect, not every such curve was filed as active; inconclusive = small, poorly fitted or top-dose-only effect, or another doubt; inactive = no such curve, though single readings can be large or run the other way
# HPGD inh – inhibitors of human 15-hydroxyprostaglandin dehydrogenase (HPGD) | P15428 | purified HPGD, NADH fluorescence kinetic, PGE2 substrate | Potency, µM, hits mostly inhibitors | 4.3% of 150,000 active; active = well fitted inhibition curve with a large enough effect, not every such curve was filed as active; inconclusive = small, poorly fitted or top-dose-only effect, or another doubt; inactive = no such curve, though single readings can be large or run the other way
# Target sequence (P15428 whole entry, looked up): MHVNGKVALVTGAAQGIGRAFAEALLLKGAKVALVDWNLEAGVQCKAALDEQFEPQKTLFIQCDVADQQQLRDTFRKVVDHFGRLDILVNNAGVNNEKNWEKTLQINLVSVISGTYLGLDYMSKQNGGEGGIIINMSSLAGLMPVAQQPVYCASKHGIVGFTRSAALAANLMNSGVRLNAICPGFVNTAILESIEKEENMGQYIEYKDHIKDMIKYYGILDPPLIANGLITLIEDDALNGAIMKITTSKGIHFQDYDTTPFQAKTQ
#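 NADH formation kinetics: reaction with 30 uM PGE2 and 1 mM NAD+ (final), 20 nM enzyme, Tris-HCl pH 8 with Tween 20, after 15 min compound preincubation at room temperature. Fluorescence change, last versus first of five reads.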
# ALOX12 inhib – inhibitors of human 12-lipoxygenase (ALOX12). P18054. purified 12-hLO, xylenol orange hydroperoxide absorbance. Potency, µM (highest dose often 57.1 µM), hits mostly inhibitors. 0.12% of 150,000 active; also: nearly all actives have a fitted effect of over 55% in size
#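 Hydroperoxide formation by human 12-lipoxygenase from 40 uM arachidonic acid was followed colorimetrically via ferric-xylenol orange complex, using the 573/405 nm absorbance ratio. Enzyme concentration was 150 nM, with 30 min reaction at room temperature.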
# IMPase Li inh – cell-permeable IMPase inhibitors with lithium potentiation. CHO-M1 cells, IP1 TR-FRET (IP-One), carbachol + lithium. 0.35% of 210,000 active. Potency, µM (top dose mostly 59.4 µM), usual class: inhibitors. AID 1457;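 also: IP1 builds up when IMPase is blocked and the TR-FRET signal falls; nearly all actives have a fitted effect of over 50% in size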
#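 Steps: plate 2000 CHO-M1 cells per well and culture 16–30 h; add compound and lithium; incubate 30 min, 37C; add d2-IP1 tracer and Eu cryptate anti-IP1 antibody in lysis buffer; read after 10 min at room temperature.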
# Hits are given with their value; . = inactive; ? = inconclusive; / = no result shown. Rows were chosen to be rich in hits. Some 8.9% of all compounds tested hit in one or more screens of this group. Unless noted, calls follow the shape of the dose curve; as a rule, active = well fitted curve in the direction sought with a large enough effect; inconclusive = small, poorly fitted or top-dose-only effect, or another doubt; inactive = no such curve, though single readings can be large; an effect the other way counts as inactive or inconclusive.
SMILES,NPSR antag,IMPase cell inh,ALDH1A1 block,HPGD inh,ALOX12 inhib,IMPase Li inh
O=C(NCCO)c1cccc2c1C(=O)c1ccccc1-2,.,/,20µM,.,.,.
CC1CCc2c(sc(N)c2C(N)=O)C1 (stereo not drawn),.,.,13µM,?,.,.
CCC(=O)OCn1nnc2ccccc2c1=O,.,/,.,/,/,.
CCn1c2ccccc2c2nnc(SCC(=O)NCCOC)nc21,.,.,.,16µM,.,.
CN(C)Cc1c(O)c(Cl)cc2c3c(c(=O)oc12)CCCC3,.,?,?,?,.,?
NCCc1nnc(SCc2ccccc2F)o1,.,.,.,.,.,.
CCOc1ccc(CCNC(=O)CSc2nnnn2C)cc1OCC,.,/,.,/,/,.
CCOC(=O)C1CCN(C(=O)CSCCSCC(=O)N2CCC(C(=O)OCC)CC2)CC1,.,.,11.2µM,.,.,.
Cc1c(CN2CCCC(C)C2)c(O)n(CCO)c(=O)c1C#N (stereo not drawn),.,/,.,/,/,.
Cc1cc(C(=O)OCC(=O)N2CC(C)CC(C)C2)c(C)o1 (stereo not drawn),.,.,14µM,.,.,.
CC1CCCN(CCCNC(=O)CCn2nc(-c3ccccc3)ccc2=O)C1 (stereo not drawn),.,.,22.4µM,.,.,.
O=C(O)C1C2C=CC(C2)C1C(=O)NC1CCS(=O)(=O)C1 (stereo not drawn),.,.,22µM,.,.,.
Cc1sc2nc3c(SC(C)C(=O)O)cc(C(=O)c4ccccc4O)cn3c(=O)c2c1C (stereo not drawn),.,/,8.9µM,.,.,.
CCOC(=O)c1c(C)oc2ccc(O)c(CN3CCCCC3)c12,.,.,.,.,.,.
O=S(=O)(Nc1cc(C(F)(F)F)ccc1N1CCOCC1)c1ccccc1,.,/,?,/,/,/
COc1ccc(C)cc1C(=O)CCC(=O)NC1CCCCC1,.,/,.,/,/,.
COc1ccccc1C(=O)Nc1ncc2c(n1)CC(c1ccco1)CC2=O (stereo not drawn),.,.,8.9µM,.,.,.
CCCCNC(=O)Cc1c(OC)ccc2cc(Br)ccc12,.,/,.,.,.,?
COc1cc([N+](=O)[O-])ccc1NC(=O)CCCOc1cccc(C)c1C,.,.,14µM,.,.,.
COc1ccc(NC(=O)CN2CCC(C(N)=O)(N3CCCCC3)CC2)cc1,.,.,.,.,.,.
CC(=N)C1=C(O)CC(C)(C)CC1=O,.,.,?,.,.,.
Cc1cc(C(=O)N/N=C2\CCCc3ccccc32)c(C)o1,.,/,.,.,.,.
CCCCc1cc(=O)oc2cc(C)c(CN3CCCC3)c(O)c12,.,.,22µM,.,.,.
Cc1ccc(S(=O)(=O)N(C)Cc2ccc(C(=O)N/N=C3\CCCC(=O)C3)cc2)cc1,.,/,?,.,.,.
Cc1ccc(NC(=S)NCc2ccccn2)cc1,.,.,.,.,.,.
SMILES,NPSR antag,IMPase cell inh,ALDH1A1 block,HPGD inh,ALOX12 inhib,IMPase Li inh
Cc1cc(C)nc(Nc2ncc(O)n2-c2ccccc2)n1,.,.,.,.,.,.
COc1cc2c(cc1OC)-c1c(OC)c(OC)cc3ccnc(c13)C2=O,.,.,.,8.9µM,.,.
O=C(Nc1ccccc1)Nc1cc(S(=O)(=O)N2CCOCC2)ccc1N1CCCC1,.,/,?,14µM,.,?
CC(C)CCSc1nnc2n(-c3ccccc3)c(=O)c3c4c(sc3n12)CC(C)CC4 (stereo not drawn),/,.,/,/,/,/
CCn1c(SCC(=O)c2cc(OC)ccc2OC)nnc1C(C)C,.,.,28µM,.,.,.
COc1ccc(-c2nnc(SCC(=O)N3CCN(c4ccccc4)CC3)o2)cc1OC,.,/,.,.,.,.
CCn1c2ccccc2c2nnc(SCC(=O)Nc3cc(C)on3)nc21,.,?,.,.,.,11µM
O=C(CSc1nnc(-c2ccccn2)n1Cc1ccco1)c1ccc(Cl)cc1,?,.,20µM,?,.,.
CCOC(=O)c1c(-c2cccs2)csc1NC(=O)COC(=O)c1c(C)noc1C,?,.,.,?,.,.
CCc1nc(Nc2ccc3c(c2)OCCO3)c2oc3ccccc3c2n1,?,.,25µM,.,.,.
O=c1c2cnn(-c3ccc(F)cc3)c2ncn1Cc1ccccn1,.,.,.,.,.,.
O=C(NC(=S)Nc1ccccc1)c1ccc(Br)o1,.,/,.,/,/,.
CCOC(=O)CSc1nc2ccc(NC(=O)CSc3nnnn3Cc3ccccc3)cc2s1,?,.,14µM,.,.,.
CC1CCN(C(=O)/C(=C/c2ccccc2Cl)c2ccccc2)CC1,?,.,?,11.2µM,.,.
CCN1CCCC1CN(Cc1cc2ccc(C)c(C)c2[nH]c1=O)C(=O)Nc1ccccc1OC (stereo not drawn),.,.,12.6µM,.,.,.
CC(C)(C)SCCNS(=O)(=O)c1ccc2ccccc2c1,.,.,15µM,.,.,.
CN(C)C(=S)c1ccc(N(C)C)cc1,.,/,0.794µM,/,/,.
Cc1c(Cl)cccc1NC(=O)CNc1ccccc1F,.,.,10µM,/,.,/
CCc1nnc(NC(=O)CSc2nnnn2-c2cccc(C(=O)OC)c2)s1,.,.,?,14µM,.,.
O=C(O)COc1ccc(Oc2ccccc2)cc1,.,.,.,.,.,.
CCc1c(C)c(C#N)c2nc3ccccc3n2c1NCc1ccco1,?,.,?,.,.,.
O=c1cc(-c2ccccc2)oc2cc(O[C@@H]3O[C@H](CO)[C@@H](O)[C@H](O)[C@H]3O)c(O)c(O)c12,/,?,?,11µM,.,.
O=C(C1CC1)N1CCc2cc(S(=O)(=O)NCCC3=CCCCC3)ccc21,.,.,?,.,.,.
CCOc1cc(/C=C2/C(=O)ON=C2C)ccc1OCc1ccccc1F,16µM,.,5µM,1.6µM,.,.
CSC1=C(C#N)C(c2ccc3c(c2)OCO3)C2=C(CCCC2=O)N1 (stereo not drawn),.,/,.,15.8µM,.,.
